Measured values: PubChem BioAssay (EPA / NIEHS)
Activity calls are given as the source filed them. How the source made its calls: active means hit-call score of the fitted dose curve at least 0.9, where 1 is the maximum; inactive means score below 0.9.

Assays:
Details in all cases: mRNA level, 48 h; actives raise or lower the signal
[1] = read-out: solute carrier (SLCO1B1), SLCO1B1 (gene 10599); test: LTEA_HepaRG_SLCO1B1: Life Technologies and Expression Analysis (LTEA) Assay for solute carrier (SLCO1B1) using HepaRG (AID 2283530)
Procedure, shortened: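 Differentiated human HepaRG cells, plated 48 h, switched to serum-free induction medium and exposed in duplicate for 48 h to 8 half-log concentrations (top 100 uM) in 0.5% DMSO. SLCO1B1 mRNA by TaqMan qRT-PCR, normalized to ACTB/GAPDH/POLR2A.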

[2] = read-out: sulfotransferase 2A1 (SULT2A1), SULT2A1 (gene 6822); test: LTEA_HepaRG_SULT2A1: Life Technologies and Expression Analysis (LTEA) Assay for sulfotransferase 2A1 (SULT2A1) using HepaRG (AID 2283531)
Procedure, shortened: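 Differentiated human HepaRG cells in serum-free induction medium were exposed for 48 h to eight half-log concentrations (top 100 uM, 0.5% DMSO). SULT2A1 mRNA was measured by qRT-PCR, normalized to ACTB, GAPDH and POLR2A, and fitted bidirectionally against DMSO.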

[3] = read-out: Transforming Growth Factor (TGFA), TGFA (gene 7039); test: LTEA_HepaRG_TGFA: Life Technologies and Expression Analysis (LTEA) Assay for Transforming Growth Factor (TGFA) using HepaRG (AID 2283532)
Procedure, shortened: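 Differentiated human HepaRG cells, plated 48 h then switched to serum-free induction medium, were exposed in duplicate for 48 h to 8-point half-log series from 100 uM in 0.5% DMSO. TGFA mRNA measured by qRT-PCR, normalized to ACTB/GAPDH/POLR2A, bidirectional fit versus DMSO.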

TIMP1, TIMP1 (gene 7076) = test: LTEA_HepaRG_TIMP1: Life Technologies and Expression Analysis (LTEA) Assay for TIMP1 using HepaRG (AID 2283534)
Procedure, shortened: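 Differentiated human HepaRG cells in serum-free induction medium were exposed 48 h to chemicals (8 half-log concentrations, top 100 uM, 0.5% DMSO). TIMP1 mRNA was quantified by TaqMan qRT-PCR, normalized to ACTB/GAPDH/POLR2A; bidirectional fit versus DMSO.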

[4] = read-out: Tumor necrosis factor receptor 1 (TNFRSF1A), TNFRSF1A (gene 7132); test: LTEA_HepaRG_TNFRSF1A: Life Technologies and Expression Analysis (LTEA) Assay for Tumor necrosis factor receptor 1 (TNFRSF1A) using HepaRG (AID 2283535)
Procedure, shortened: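 Differentiated human HepaRG cells were exposed in duplicate for 48 h in serum-free induction medium to eight concentrations (top 100 uM, half-log steps, 0.5% DMSO). TNFRSF1A mRNA was quantified by qRT-PCR, normalized to ACTB, GAPDH and POLR2A, then fitted bidirectionally against DMSO.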

[5] = read-out: Thyroid Hormone Responsive (THRSP), THRSP (gene 7069); test: LTEA_HepaRG_THRSP: Life Technologies and Expression Analysis (LTEA) Assay for Thyroid Hormone Responsive (THRSP) using HepaRG (AID 2283536)
Procedure, shortened: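 Differentiated human HepaRG cells were exposed in duplicate for 48 h in serum-free induction medium to eight concentrations (top 100 uM, half-log steps, 0.5% DMSO). Expression was quantified by TaqMan qRT-PCR, normalized to ACTB, GAPDH and POLR2A, with bidirectional fitting against DMSO.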

[6] = read-out: Cellular tumor antigen p53 (Homo sapiens) (UniProt P04637); test: LTEA_HepaRG_TP53: Life Technologies and Expression Analysis (LTEA) Assay for Tumor Protein P53 (TP53) using HepaRG (AID 2283537)
Procedure, shortened: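 TP53 transcript measured by qRT-PCR, normalized to three housekeeping genes, after 48 h treatment of human HepaRG cultures with chemicals from 100 uM downward in half-log steps (0.5% DMSO vehicle, serum-free induction medium). Up- or down-regulation fitted against DMSO.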

[7] = read-out: UDP glucuronosyltransferase (UGT1A1), UGT1A1 (gene 54658); test: LTEA_HepaRG_UGT1A1: Life Technologies and Expression Analysis (LTEA) Assay for UDP glucuronosyltransferase (UGT1A1) using HepaRG (AID 2283538)
Procedure, shortened: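 Human liver HepaRG cultures receive test chemical for 48 h, up to 100 uM in 0.5% DMSO, with phenobarbital induction controls. UGT1A1 mRNA is measured by qRT-PCR and normalized to ACTB, GAPDH and POLR2A.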

[8] = read-out: UDP glucuronosyltransferase (UGT1A6), UGT1A6 (gene 54578); test: LTEA_HepaRG_UGT1A6: Life Technologies and Expression Analysis (LTEA) Assay for UDP glucuronosyltransferase (UGT1A6) using HepaRG (AID 2283539)
Procedure, shortened: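 Human HepaRG cells were dosed for 48 h in serum-free induction medium with 0.5% DMSO vehicle, eight-point half-log series from 100 uM, in duplicate. UGT1A6 mRNA was measured by qRT-PCR, normalized to ACTB, GAPDH, POLR2A, and fitted bidirectionally against DMSO.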

Measured: AC50

Cellular tumor antigen p53 (Homo sapiens), sequence (P04637 whole entry, looked up): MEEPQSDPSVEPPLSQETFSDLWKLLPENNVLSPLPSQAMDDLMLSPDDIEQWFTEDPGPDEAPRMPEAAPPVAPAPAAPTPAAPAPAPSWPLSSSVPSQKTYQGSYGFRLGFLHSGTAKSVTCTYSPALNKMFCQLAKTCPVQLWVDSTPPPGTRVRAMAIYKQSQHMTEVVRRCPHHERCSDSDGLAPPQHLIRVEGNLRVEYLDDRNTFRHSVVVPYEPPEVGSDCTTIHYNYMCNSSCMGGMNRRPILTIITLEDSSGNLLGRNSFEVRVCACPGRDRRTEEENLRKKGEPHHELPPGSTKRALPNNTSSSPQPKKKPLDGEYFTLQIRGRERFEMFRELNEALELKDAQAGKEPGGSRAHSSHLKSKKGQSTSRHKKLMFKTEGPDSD

CCCCCCCCn1sccc1=O
active: [1] 84.1 µM | [5] 87.3 µM | [8] 81.3 µM
inactive: all other assays above

CN(C)C(=O)Nc1ccc(Cl)cc1
active: [7] 30.8 µM
not listed: [8]
inactive: all other assays above

OCCCl
inactive: all assays above

ClC1=C(Cl)[C@]2(Cl)[C@H]3[C@H]([C@@H]4C=C[C@H]3C4)[C@@]1(Cl)C2(Cl)Cl
active: [5] 30.8 µM | [7] 6.68 µM
not listed: [8]
inactive: all other assays above

Nc1ccc(Cc2ccc(N)cc2)cc1
active: [7] 26.2 µM
not listed: [8]
inactive: all other assays above

CC(C)(C)OOC(=O)c1ccccc1
not listed: [5] | [6] | [8]
inactive: all other assays above

C=CCc1ccc2c(c1)OCO2
not listed: [6]
inactive: all other assays above

CCC[CH2][Sn]([Cl])([CH2]CCC)[CH2]CCC
inactive: TIMP1, TIMP1 (gene 7076)
active: [1] 2.3 µM | [2] 1.63 µM | [3] 50 µM | [4] 50 µM | [7] 3.12 µM

C[N+](C)(C)CC1CO1 (configuration not stated)
not listed: [6]
inactive: all other assays above

c1ccc(N=Nc2ccccc2)cc1
not listed: [4] | [6]
inactive: all other assays above

OCCOCCO
not listed: [6]
inactive: all other assays above

CCOc1cccc(C2(N3CCN(c4ccccc4)CC3)CCC(C)CC2)c1 (configuration not stated)
active: [7] 43.5 µM
not listed: [5] | [8]
inactive: all other assays above

Oc1ccccc1Cl
not listed: [5]
inactive: all other assays above

O=C(N[C@H](c1ccccc1)[C@@H]1CN2CCC1CC2)c1c(Cl)ccc(C(F)(F)F)c1Cl
active: [1] 73.9 µM | [2] 73.2 µM | [3] 46.2 µM | TIMP1, TIMP1 (gene 7076) 64.9 µM | [4] 73.9 µM | [7] 63.8 µM | [8] 68.2 µM
inactive: [5]

O=[N+]([O-])C(Br)(CO)CO
not listed: [5] | [6] | [8]
inactive: all other assays above

Brc1ccc(Oc2ccccc2)cc1
not listed: [5]
inactive: all other assays above
